# Measurements as given in PubChem BioAssay (NCATS).
# Records with an inconclusive call do not appear. Entries that show only a call come without a potency. A number with no mark means an inactive call. Active and inactive are the calls of the source. Calls follow the shape of the dose curve; as a rule, active = well fitted inhibition curve with a large enough effect; inconclusive = small, poorly fitted or top-dose-only effect; inactive = flat fitted curve, though single readings scatter.
# Assays:
# ECU = assay: qHTS profiling for inhibitors of Plasmodium falciparum proliferation (AID 504749); also: potency is read from the fitted curve at half-maximal effect; conditions: P. falciparum in erythrocytes, SYBR Green DNA, 72 h; series mostly up to 28.7 µM
# Method in brief: (§1)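 Fluorescence of SYBR Green-bound parasite DNA, read at 485/535 nm, served as the growth measure. Infected erythrocytes were cultured with compound 72 h; artemisinin (0.29 uM) and DMSO wells defined the normalization range.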
# FAB9 = assay: as above; conditions: P. falciparum in erythrocytes, SYBR Green DNA, 72 h; series mostly up to 28.7 µM
# Method in brief: as §1
# GB4 = assay: as above; conditions: P. falciparum in erythrocytes, SYBR Green DNA, 72 h; series mostly up to 28.7 µM
# Method in brief: as §1
# HB3 = assay: as above; conditions: P. falciparum in erythrocytes, SYBR Green DNA, 72 h; series mostly up to 28.7 µM
# Method in brief: as §1
# ICS = assay: as above; conditions: P. falciparum in erythrocytes, SYBR Green DNA, 72 h; series mostly up to 28.7 µM
# Method in brief: as §1
# JCK = assay: as above; conditions: P. falciparum in erythrocytes, SYBR Green DNA, 72 h; series mostly up to 28.7 µM
# Method in brief: as §1
# N140 = assay: as above; conditions: P. falciparum in erythrocytes, SYBR Green DNA, 72 h; series mostly up to 28.7 µM
# Method in brief: as §1
# P93_24 = assay: as above; conditions: P. falciparum in erythrocytes, SYBR Green DNA, 72 h; series mostly up to 28.7 µM
# Method in brief: as §1
# P94_40 = assay: as above; conditions: P. falciparum in erythrocytes, SYBR Green DNA, 72 h; series mostly up to 28.7 µM
# Method in brief: as §1
# PAD = assay: as above; conditions: P. falciparum in erythrocytes, SYBR Green DNA, 72 h; series mostly up to 28.7 µM
# Method in brief: as §1
# PC15 = assay: as above; conditions: P. falciparum in erythrocytes, SYBR Green DNA, 72 h; series mostly up to 28.7 µM
# Method in brief: as §1
# PC26 = assay: as above; conditions: P. falciparum in erythrocytes, SYBR Green DNA, 72 h; series mostly up to 28.7 µM
# Method in brief: as §1
# PC49 = assay: as above; conditions: P. falciparum in erythrocytes, SYBR Green DNA, 72 h; series mostly up to 28.7 µM
# Method in brief: as §1
# SC27B = assay: as above; conditions: P. falciparum in erythrocytes, SYBR Green DNA, 72 h; series mostly up to 28.7 µM
# Method in brief: as §1
# TAB109 = assay: as above; conditions: P. falciparum in erythrocytes, SYBR Green DNA, 72 h; series mostly up to 28.7 µM
# Method in brief: as §1
# TAB113 = assay: as above; conditions: P. falciparum in erythrocytes, SYBR Green DNA, 72 h; series mostly up to 28.7 µM
# Method in brief: as §1
# TAB165 = assay: as above; conditions: P. falciparum in erythrocytes, SYBR Green DNA, 72 h; series mostly up to 28.7 µM
# Method in brief: as §1
# W2 = assay: as above; conditions: P. falciparum in erythrocytes, SYBR Green DNA, 72 h; series mostly up to 28.7 µM
# Method in brief: as §1
# CRL-7250 = normal cell line; assay: Cytotoxic Profiling of Annotated Libraries Using Quantitative High-Throughput Screening (AID 1296008); conditions: Five cell lines viability, CellTiter-Glo ATP luminescence, 48-72 h; stronger effect = lower value
# Method in brief: (§2)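 Compounds were pin-transferred onto cells and incubated 48 or 72 hr at 37 degree Celsius, 95% humidity. CellTiter-Glo was added, plates sat 10 min at room temperature, then ATP-coupled luminescence was imaged as the viability read-out.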
# HEK293 = assay: as above; conditions: Five cell lines viability, CellTiter-Glo ATP luminescence, 48-72 h; max response: stronger effect = lower value
# Method in brief: as §2
# Also: nearly all actives have a fitted effect of over 60% in size.
Compound,Potency (ECU),Potency (FAB9),Potency (GB4),Potency (HB3),Potency (ICS),Potency (JCK),Potency (N140),Potency (P93_24),Potency (P94_40),Potency (PAD),Potency (PC15),Potency (PC26),Potency (PC49),Potency (SC27B),Potency (TAB109),Potency (TAB113),Potency (TAB165),Potency (W2),max response (CRL-7250),outcome (HEK293)
C=CC(C)(O)CC/C=C(\C)CCC=C(C)C (stereo not drawn),inactive,inactive,inactive,inactive,inactive,inactive,inactive,inactive,inactive,inactive,inactive,inactive,inactive,inactive,inactive,inactive,inactive,–,–,–
CCCCCCCCCC(=O)NO,inactive,inactive,inactive,inactive,inactive,inactive,inactive,inactive,inactive,inactive,inactive,inactive,inactive,inactive,inactive,inactive,inactive,–,–,–
CCCCCCCCCCCCCCCCCC[N+](C)(C)CCC[Si](OC)(OC)OC,inactive,inactive,inactive,inactive,inactive,inactive,inactive,inactive,inactive,inactive,inactive,inactive,inactive,inactive,inactive,inactive,inactive,–,–,–
OC[C@H]1O[C@@H]2O[C@H]3[C@H](O)[C@@H](O)[C@@H](O[C@H]4[C@H](O)[C@@H](O)[C@@H](O[C@H]5[C@H](O)[C@@H](O)[C@@H](O[C@H]6[C@H](O)[C@@H](O)[C@@H](O[C@H]7[C@H](O)[C@@H](O)[C@@H](O[C@H]1[C@H](O)[C@H]2O)O[C@@H]7CO)O[C@@H]6CO)O[C@@H]5CO)O[C@@H]4CO)O[C@@H]3CO,inactive,inactive,inactive,inactive,inactive,inactive,inactive,inactive,inactive,inactive,inactive,inactive,inactive,inactive,inactive,inactive,inactive,inactive,–,–
c1ccc2c(c1)OCC(CN1CCCCC1)O2 (stereo not drawn),inactive,inactive,inactive,inactive,inactive,inactive,inactive,inactive,inactive,inactive,inactive,inactive,inactive,inactive,inactive,inactive,inactive,–,–,–
O=C(OCc1ccccc1)c1ccc(O)cc1,inactive,inactive,inactive,inactive,inactive,inactive,inactive,inactive,inactive,inactive,inactive,inactive,inactive,inactive,inactive,inactive,inactive,inactive,-9.5%,inactive
COc1ccc2nc(NC(=O)Nc3ccccc3)sc2c1,inactive,inactive,–,inactive,7.94 µM (active),inactive,–,inactive,inactive,inactive,inactive,inactive,inactive,inactive,inactive,inactive,–,–,1.89%,–
O=[n+]1ccn([O-])c2ccccc21,inactive,inactive,inactive,inactive,inactive,inactive,inactive,inactive,inactive,inactive,inactive,inactive,inactive,inactive,inactive,inactive,inactive,–,–,–
